Tau fluor counter – Counterscreen qHTS for Inhibitors of Tau Fibril Formation, Fluorescence Polarization | 280,000 compounds, 0.93% hits | AID 1463, 2008 | tau K18 P301L Alexa594 fluorescence, heparin fibrillization | Potency, µM (series often up to 57.7 µM); also: nearly all actives have a fitted effect of over 55% in size
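Human tau K18 P301L (15 uM unlabeled, 0.24 uM Alexa 594-labeled) in 100 mM sodium acetate pH 7 with 20 uM heparin, 6 hr at 37 C. ThT 30 uM added, 1 hr ambient; Alexa 594 FP and total fluorescence read at 555/632 nm.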
Tau ThT inhib – qHTS for Inhibitors of Tau Fibril Formation, Thioflavin T Binding; AID 1460, 2008; Potency, µM (doses to about 57.4 µM), hits mostly inhibitors; recombinant tau K18 P301L (four-repeat tau fragment), heparin-induced fibrillization, ThT fluorescence; 270,000 compounds, 2.1% hits; also: nearly all actives have a fitted effect of over 55% in size
Target sequence (P10636 561-689 P618L limits assumed): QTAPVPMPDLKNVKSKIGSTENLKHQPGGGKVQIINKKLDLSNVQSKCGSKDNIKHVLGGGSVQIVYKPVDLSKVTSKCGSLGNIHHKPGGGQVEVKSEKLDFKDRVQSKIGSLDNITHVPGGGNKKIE
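Heparin-induced (20 uM) aggregation of recombinant human K18 P301L tau, 15 uM unlabeled with 0.24 uM labeled, pH 7 acetate buffer, 6 hr at 37 C with compound. Fibrils quantified by 30 uM ThT fluorescence after 1 hr ambient incubation.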
HTT cytoprotect – qHTS Multiplex Assay to Identify Dual Action Probes in a Cell Model of Huntington: Cytoprotection (ATP). PC12 HTT-Q103 induced, cytoprotection, ATP luminescence, 40 h. Potency, µM (titrated, usually from 56.4 µM), most hits filed as activators. 230,000 compounds, 0.14% hits. AID 1471, 2008; also: nearly all actives have a fitted effect of over 45% in size
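Compounds added alongside 100 nM tebufenozide, which induces toxic Q103 huntingtin exon 1-GFP in stable PC12 cells; surviving cells quantified by luminescent ATP measurement. Medium: phenol red-free DMEM, 5% equine and 5% calf serum.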
HTT aggregate – qHTS Multiplex Assay to Identify Dual Action Probes in a Cell Model of Huntington: Aggregate Formation (GFP). PC12 HttQ103-GFP aggregates, Acumen cytometry, 40 h. Potency, µM (highest dose often 46.1 µM), most hits filed as inhibitors. 220,000 compounds, 1.1% hits. AID 1688, 2009; also: nearly all actives have a fitted effect of over 60% in size
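Compounds (qHTS titration) were added to PC12 cells expressing an ecdysone-driven HTT exon 1 Q103–GFP fusion after induction with 100 nM tebufenozide. Aggregate formation was measured as GFP objects in cell lysates.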
Tau fibril FP – qHTS for Inhibitors of Tau Fibril Formation, Fluorescence Polarization; K18 P301L tau heparin fibrillization, Alexa594 FP, 6 h; 280,000 compounds, 0.39% hits; Microtubule-associated protein tau (Homo sapiens), P10636; Potency, µM (series often up to 57.7 µM), most hits filed as inhibitors; also: nearly all actives have a fitted effect of over 55% in size
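Recombinant K18 P301L […], labeled with Alexa 594 at 0.24 uM over 15 uM unlabeled; heparin inducer 20 uM final; 37 C, 6 hr; FP endpoint.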
Hits are given with their value; ! = not confirmed by another sample; [ ] = another dose, or the depositor's remark. Sampled rows, rich in hits. Any-hit rate of the full collection: about 3.7%. Calls follow the shape of the dose curve; as a rule, active = well fitted curve in the direction sought with a large enough effect; inconclusive = small, poorly fitted or top-dose-only effect, or another doubt; inactive = no such curve, though single readings can be large; an effect the other way counts as inactive or inconclusive.

How did CCCCSc1nnc(-c2ccc(C)cc2)c2ccccc12 do in these assays?
Tau fluor counter: inactive; Tau ThT inhib: inconclusive; HTT aggregate: 11µM; Tau fibril FP: inactive

What do the screens show for `C=C(C#N)C(=O)OCC`?
HTT cytoprotect: inactive

How did Cc1cc(O)c(C(=O)c2ccccc2C(=O)O)cc1C do in these assays?
Tau fluor counter: inactive; Tau ThT inhib: inactive; HTT cytoprotect: inactive; HTT aggregate: inactive; Tau fibril FP: inactive

How did CCC(=O)Nc1cccc(OCc2cc(=O)n3cc(C)ccc3n2)c1 do in these assays?
Tau fluor counter: inactive; Tau ThT inhib: inactive; Tau fibril FP: inactive

Results for O=[N+]([O-])c1ccc(-c2ccc(/C=N/Nc3nc(NCc4ccccc4)nc(N4CCOCC4)n3)o2)cc1 ?
Tau fluor counter: inconclusive; Tau ThT inhib: 2.8µM; HTT cytoprotect: inactive[10 µM]; HTT aggregate: inactive[9.22 µM]; Tau fibril FP: inconclusive

What do the screens show for `O=C(CSc1nnc(SCc2ccccc2)s1)N/N=C/c1c[nH]c2ccccc12`?
Tau fluor counter: inconclusive; Tau ThT inhib: inactive; HTT cytoprotect: inactive; HTT aggregate: inactive; Tau fibril FP: inactive

How did CC(C)Nc1ncnc2c1cnn2-c1ccc(Cl)cc1 do in these assays?
Tau fluor counter: inactive; Tau ThT inhib: inactive; HTT cytoprotect: inactive[10 µM]; HTT aggregate: 22µM; Tau fibril FP: inactive

How did O=C(N=Nc1c(O)[nH]c2ccccc12)c1cccc(S(=O)(=O)Nc2ccccc2Cl)c1 do in these assays?
Tau fluor counter: inactive; Tau ThT inhib: inconclusive; HTT cytoprotect: inactive[10 µM]; HTT aggregate: inactive; Tau fibril FP: inactive

Results for Cc1nn(-c2ccccc2)c(Cl)c1CN(C(=O)CCl)c1ccc(Cl)cc1 ?
Tau fluor counter: inactive; Tau ThT inhib: inactive; HTT cytoprotect: inactive[10 µM]; HTT aggregate: 25.1µM; Tau fibril FP: inactive

How did COc1cccc(-c2nc(SCC(=O)Nc3ccc4c(c3)OCCO4)c(-c3ccccc3)[nH]2)c1 do in these assays?
Tau fluor counter: 5.62µM[quencher]; Tau ThT inhib: inconclusive; Tau fibril FP: inactive

Results for COC(C(=O)C(O)C(C)O)C1Cc2cc3cc(OC4CC(OC5CC(O)C(O)C(C)O5)C(O)C(C)O4)c(C)c(O)c3c(O)c2C(=O)C1OC1CC(OC2CC(OC3CC(C)(O)C(O)C(C)O3)C(O)C(C)O2)C(O)C(C)O1 (stereo not given) ?
HTT cytoprotect: inactive; HTT aggregate: 0.22µM

Results for Cc1c(C)c(C)c(CC2(C)CSC2)c(CC2(C)CSC2)c1C ?
HTT cytoprotect: inactive[10 µM]

Results for Cc1c(C(=O)N2CCC(C(=O)Nc3ccc(F)cc3)CC2)sc2nc[nH]c(=O)c12 ?
Tau fluor counter: inactive; Tau ThT inhib: inactive; Tau fibril FP: inactive

Results for C=CCn1cccc(/C=C/C(=O)c2ccc(C(C)(C)C)cc2)c1=S ?
Tau fluor counter: inactive; Tau ThT inhib: 20µM; HTT aggregate: 25µM; Tau fibril FP: inactive

Results for CC1CCC2C(=O)N3C(CCC(C)C3c3ccc(-c4ccco4)cc3)C(=O)N2C1c1ccc(-c2ccco2)cc1 (stereo not given) ?
Tau fluor counter: inactive[11.6 µM]; Tau ThT inhib: inactive[11.5 µM]; HTT cytoprotect: inactive[10 µM]; Tau fibril FP: inactive[11.6 µM]

How did C=CCN1C=C2C(=O)C(C)(OC(=O)CCC(=O)OC)C(=O)C(Br)=C2C=C1c1ccc(OC)cc1 (stereo not given) do in these assays?
Tau fluor counter: inactive[11.6 µM]; Tau ThT inhib: 14µM!; HTT cytoprotect: inactive[10 µM]; HTT aggregate: inactive[9.22 µM]; Tau fibril FP: inconclusive

What do the screens show for `CC(=O)c1ccc(N2CCN(c3ccc(S(=O)(=O)NCCN(C)C)cc3[N+](=O)[O-])CC2)cc1`?
Tau fluor counter: inactive; HTT cytoprotect: inactive[10 µM]; HTT aggregate: inactive[9.22 µM]; Tau fibril FP: inactive

Results for COC(=O)[C@@H](NC(=O)N1CCc2nc(COc3ccccc3)c3c(c2C1)CO[C@@H](C)C3)C(C)C ?
Tau fluor counter: inactive[11.6 µM]; Tau ThT inhib: inactive[11.5 µM]; HTT cytoprotect: inactive[10 µM]; Tau fibril FP: inactive[11.6 µM]

What do the screens show for `Nn1cnnc1N/N=C/c1ccc(Cl)c([N+](=O)[O-])c1`?
Tau fluor counter: inactive; Tau ThT inhib: 25µM; HTT aggregate: inactive; Tau fibril FP: inconclusive

Results for COCCCn1c(O)c(/C=C2\N=C(C#N)C(=Nc3ccc(C)cc3)O2)sc1=S ?
Tau fluor counter: inconclusive; Tau ThT inhib: 11µM; HTT cytoprotect: inactive[10 µM]; HTT aggregate: inactive[9.22 µM]; Tau fibril FP: inconclusive
